Assay outcomes as filed in PubChem.
The entries come from a sample that favours hits as a whole.
BJeLR viability: BJeLR cell viability reduction; BJeLR fibroblasts viability, CellTiterGlo ATP luminescence, 48 h; HRASV12, hTERT and SV40 LT/ST transformed; viability loss activity score, % (test concentration not listed); 30,000 compounds, 0.64% hits; in the data active = viability loss activity score above about 50%; inconclusive = no clear call, values can overlap the other calls; inactive = below about 35%;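 also: higher score means fewer live cells and less ATP luminescence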
MITF inhib: inhibitors of MITF. AID 2240. inhibition, % (test concentration not listed). TRPM1 promoter luciferase, luminescence, 24 h. 37,000 compounds, 0.28% hits; in the data active = inhibition above about 85%; inconclusive = no clear call, values can overlap the other calls; inactive = below about 68%;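 also: human melanocyte line stably carrying TRPM1 promoter luciferase reporter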
Shh pathway inh: Sonic Hedgehog pathway inhibition; Shh-LIGHT2 Gli-luciferase reporter, 30 h; inhibition, % (concentration not given with the values); 22,000 compounds, 2.1% hits;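 active = mean inhibition across valid replicates above about 65%, limit read from the data; inconclusive = mean under the limit, yet half or more replicates past it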;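 also: pathway switched on by Shh-conditioned medium diluted 1 in 25 in low serum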
* marks the source's active call; other numbers are inactive results; ? = inconclusive; · = no result shown.

SMILES | BJeLR viability | MITF inhib | Shh pathway inh
CO[C@H]1[C@@H](O)[C@@H](C)O[C@@H](O[C@@H]2C=C3C(OC(C)=O)CC4(O)C(CC[C@]5(C)[C@@H](C6=CC(=O)OC6)CC[C@]45O)[C@@]3(C)CC2)[C@@H]1O (some centres undefined) | 115* | 36 | -2
CC1(C)CC(=O)C2=C(C1)OC(N)=C(C(=O)OC(C)(C)C)C21C(=O)Nc2ccccc21 (centres undefined) | 1 | 4 | -32
OCC1OC(n2cnc3cc(Cl)c(Cl)cc32)[C@@H](O)[C@H]1O (some centres undefined) | 5 | -5 | 56
O=C(c1noc2c1COc1ccccc1-2)N1CCC2(CC1)OCCO2 | 42 | · | ·
Cc1cc(OCc2c(F)cccc2Cl)c2c3c(c(=O)oc2c1)CCCC3 | -1 | · | ·
CCOC(=S)SCc1nc2ccccc2c(=O)n1-c1ccccc1 | -10 | · | ·
CCNC(=S)N1CCN(CC(=O)Nc2ccc(Cl)cc2C(=O)c2ccccc2)CC1 | · | -2 | ·
COC1CC(O[C@H]2CC[C@@]3(C)C(CCC4C3CC[C@]3(C)C(C5=CC(=O)OC5)CCC43O)C2)OC(C)C1OC1OC(COC2OC(CO)C(O)C(O)C2O)C(O)C(O)C1O (some centres undefined) | 94* | 9 | 0
CCOC(=O)c1cc(C(C)(C)C)nc(OC(=O)N(C)C)c1C#N | 0 | 0 | 27
CCCCCc1cc(OC)c(CC=C(C)C)c(O)c1C(=O)O | · | · | -17
C[C@H]1O[C@@H](O[C@H]2[C@@H](O)C[C@H](O[C@H]3[C@@H](O)C[C@H](O[C@H]4CC[C@]5(C)C6CC[C@]7(C)[C@@H](C8=CC(=O)OC8)CC[C@]7(O)C6CC[C@@H]5C4)O[C@@H]3C)O[C@@H]2C)C[C@H](O)[C@@H]1O (some centres undefined) | 113* | 17 | -15
CN1C(=O)NC(=O)/C(=C\C=C\c2ccco2)C1=O | -3 | · | ·
CC1OC(O[C@H]2C[C@@H](O)[C@]3(CO)[C@H]4[C@H](O)C[C@]5(C)[C@@H](C6=CC(=O)OC6)CC[C@]5(O)[C@@H]4CC[C@]3(O)C2)C(O)C(O)C1O (some centres undefined) | 100* | 6 | -25
COc1cc2c3c(c1OC)-c1c(ccc(O)c1O)CC3N(C)CC2 (centres undefined) | 2 | 0 | -10
O=C(Cn1cc(C(=O)c2ccccc2)c2ccccc21)NCC1CCCO1 (centres undefined) | · | -6 | ·
CC(CCc1ccc(O)cc1)O[C@@H]1O[C@H](CO[C@H]2OC[C@](O)(CO)[C@H]2O)[C@@H](O)[C@H](O)[C@H]1O (some centres undefined) | -8 | -5 | -5
CC1C/C=C/C2C3OC3(C)C(C)C3C(Cc4ccccc4)NC(=O)C23OC(=O)O/C=C/C(C)(O)C1=O (centres undefined) | 3 | 41 | 44
c1ccc2c(CNCCc3c[nH]c4ccccc34)cccc2c1 | 9 | -6 | 56
CN1CCc2nc3sc(C(=O)C(C)(C)C)c(N)c3cc2C1 | -3 | 41 | ?
CC12CC[C@H]3C(CCC4(O)CC(O)CCC34O)C1(O)CCC2C1=CC(=O)OC1 (some centres undefined) | 3 | -14 | -45
CC(C(=O)Nc1ccc(Cl)cc1C(=O)c1ccccc1)N1C(=O)C2C3C=CC(C3)C2C1=O (centres undefined) | · | 19 | ·
CC1=C2C[C@H]3[C@@H](CC=C4C[C@@H](O)CC[C@@]43C)[C@@H]2CC[C@]12O[C@@H]1C[C@H](C)CN[C@H]1[C@H]2C | 5 | 11 | 89*
CO/C1=C/C(C)=C/[C@@H](C)[C@@H](O)[C@@H](C)C/C(C)=C/C=C\[C@H](OC)[C@@H]([C@@H](C)[C@@H](O)[C@H](C)[C@@]2(O)C[C@@H](O)[C@H](C)[C@@H](C(C)C)O2)OC1=O | 52* | -61 | 97*
CCCC(C)n1[nH]c(=O)c2c1NC(=O)CSC2c1cccc([N+](=O)[O-])c1 (centres undefined) | · | 7 | ·
O=c1[nH]c2ccccc2n1C1CCN(CCCC(c2ccc(F)cc2)c2ccc(F)cc2)CC1 | -4 | 56 | 73*
SMILES | BJeLR viability | MITF inhib | Shh pathway inh
Cc1ccc(-n2c(CNCc3cccnc3)nc3ccccc3c2=O)cc1 | · | -16 | ·
C/C=C(\C)C(=O)OC1C(C)=C2C(C1OC(=O)CCCCCCC)C(C)(OC(C)=O)CC(OC(=O)CCC)C1(O)C2OC(=O)C1(C)O (centres undefined) | 15 | 51 | 101*
COC(=O)C12CC3CC(C(C)O)C1N(CCc1c2[nH]c2ccc(OC)cc12)C3 (centres undefined) | 3 | 9 | 14
Cc1nn(Cc2cccc(C(=O)Nc3ccc4oc(=O)cc(C(F)(F)F)c4c3)c2)c(C)c1Cl | · | 15 | ·
CN(C)c1ccc(/C=C/C=C2/C(=O)NC(=O)N(c3ccccc3)C2=O)cc1 | 60* | · | ·
CN(C)C(=O)Oc1nnc(SCCS(=O)(=O)c2ccc(F)cc2)n1-c1ccccc1 | -2 | · | ·
CO[C@H]1[C@@H](O)[C@@H](C)O[C@@H](OC2CCC3(C)C(CC[C@@H]4[C@@H]3CCC3(C)C(C5=CC(=O)OC5)C(O)CC43O)C2)[C@@H]1O (some centres undefined) | 111* | 19 | -10
C[C@H]1O[C@@H](O[C@H]2CC[C@]3(CO)C4CC[C@]5(C)[C@@H](C6=CC(=O)OC6)CC[C@]5(O)C4CC[C@H]3C2)[C@H](O)[C@H](O)[C@@H]1O (some centres undefined) | · | · | -21
CCN1C[C@]2(C)CC[C@H](OC)[C@@]34C1[C@@]1(OCO[C@@]15C[C@H](OC)[C@H]1C[C@]3(O)[C@@H]5[C@H]1OC)[C@@H](OC(C)=O)[C@H]24 | -3 | -6 | 3
c1ccc(C2N3CCCN2CC3)cc1 (centres undefined) | -5 | · | ·
C[C@]12CC[C@H](O)C[C@H]1CC[C@@H]1[C@@H]2CC[C@]2(C)[C@@H](C3=CC(=O)OC3)CC[C@]12O | 91* | 40 | -20
C[C@@]12C[C@@H](c3ccoc3)OC(=O)C1CC[C@]1(C)[C@H]2[C@H]2C=C[C@]1(O)C(=O)O2 (some centres undefined) | 1 | -14 | -16
C[C@]12CC[C@H](O)C[C@H]1CC[C@@H]1[C@@H]2C[C@@H](O)[C@]2(C)[C@@H](C3=CC(=O)OC3)CC[C@]12O | 83* | 18 | -47
Fc1ccc(Sc2c(F)c(F)nc(N3CCNCC3)c2F)cc1 | 0 | · | ·
Cc1ccc(CN(C)C)c(OC(=O)N(C)C)c1 | 1 | · | ·
COc1ccccc1CN1CCN(Cc2ccccc2)CC1 | 2 | · | ·
C/C=C(/C)C(=O)O[C@H]1C(C)=C2[C@H]([C@@H]1OC(=O)CCCCCCC)[C@@](C)(OC(C)=O)C[C@H](OC(=O)CCC)[C@@]1(O)[C@H]2OC(=O)[C@@]1(C)O | 33 | 105* | 103*
CC(C)n1[nH]c(=O)c2c1NC(=O)CSC2c1ccc(Br)cc1 (centres undefined) | -10 | · | ·
CCOc1ccccc1C1NC(=S)NC(c2ccccc2OCC)C12C(=O)NC(=O)NC2=O (centres undefined) | 0 | · | ·
